# Measured values from PubChem BioAssay AID1159580 (chemical genetic matrix, 2015).
# In all, about 5,500 compounds went through this assay and about 2,000 (36%) were called active. Not shown: some 18% with an inconclusive outcome. Some of the results follow. A number with no mark means an inactive call. Rule as the data show it: active = normalized growth mostly below about 0.91 (no sharp cut-off); inconclusive = no clear call, values can overlap the other calls; inactive = mostly above about 0.92.
# Experiment: chemical genetic growth profiling, strain panel (AID 1159580);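 also: tested at 20 µM; growth read once vehicle control cultures reached saturation at 30 °C; 1 = growth at the plate median or of vehicle wells; lower values mean less growth of the strain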
# Settings: growth OD
smiles,measurement,setting,value
CC(=O)OC[C@@]1(O)C[C@@]23CCC4c5ccoc5CC[C@]4(C)C2CC[C@@H]1C3 (some centres not stated),normalized growth,"S. cerevisiae deletion strains, locus YJR075W, strain HOC1, active compounds read low",1.01
same,normalized growth,"S. cerevisiae deletion strains, locus YKL009W, strain mrt4, active compounds read low",0.868 (active)
same,normalized growth,"S. cerevisiae deletion strains, locus YKL068W, active compounds read low",0.969
same,normalized growth,"S. cerevisiae deletion strains, locus YKL085W, strain MDH1 (second series), active compounds read low",0.967
same,normalized growth,"S. cerevisiae deletion strains, locus YKL085W, strain MDH1, active compounds read low",0.967
same,normalized growth,"S. cerevisiae deletion strains, locus YKL160W, strain elf1, active compounds read low",0.978
same,normalized growth,"S. cerevisiae deletion strains, locus YKL190W, strain CNB1, active compounds read low",0.986
same,normalized growth,"S. cerevisiae deletion strains, locus YKR001C, strain vps1, active compounds read low",0.942
same,normalized growth,"S. cerevisiae deletion strains, locus YKR026C, strain gcn3, active compounds read low",1.01
same,normalized growth,"S. cerevisiae deletion strains, locus YKR091W, strain srl3, active compounds read low",1
same,normalized growth,"S. cerevisiae deletion strains, locus YLL001W, strain dnm1, active compounds read low",0.974
same,normalized growth,"S. cerevisiae deletion strains, locus YLL026W, active compounds read low",1.02
same,normalized growth,"S. cerevisiae deletion strains, locus YLL041C, strain sdh2, active compounds read low",1.02
same,normalized growth,"S. cerevisiae deletion strains, locus YLR027C, strain aat2, active compounds read low",1.01
same,normalized growth,"S. cerevisiae deletion strains, locus YLR039C, strain RIC1, active compounds read low",0.661 (active)
same,normalized growth,"S. cerevisiae deletion strains, locus YLR058C, strain SHM2, active compounds read low",0.973
same,normalized growth,"S. cerevisiae deletion strains, locus YLR102C, strain apc9, active compounds read low",0.973
same,normalized growth,"S. cerevisiae deletion strains, locus YLR113W, strain HOG1, active compounds read low",0.901
same,normalized growth,"S. cerevisiae deletion strains, locus YLR221C, strain rsa3, active compounds read low",0.968
same,normalized growth,"S. cerevisiae deletion strains, locus YLR258W, strain gsy2, active compounds read low",0.99
same,normalized growth,"S. cerevisiae deletion strains, locus YLR262C, strain YPT6 (second series), active compounds read low",0.817 (active)
same,normalized growth,"S. cerevisiae deletion strains, locus YLR262C, strain YPT6, active compounds read low",0.624
same,normalized growth,"S. cerevisiae deletion strains, locus YLR268W, strain sec22, active compounds read low",0.987
same,normalized growth,"S. cerevisiae deletion strains, locus YLR320W, strain mms22, active compounds read low",0.945
same,normalized growth,"S. cerevisiae deletion strains, locus YLR330W, strain CHS5, active compounds read low",0.969
same,normalized growth,"S. cerevisiae deletion strains, locus YLR342W, strain FKS1 (second series), active compounds read low",0.775 (active)
same,normalized growth,"S. cerevisiae deletion strains, locus YLR342W, strain FKS1, active compounds read low",1.01
same,normalized growth,"S. cerevisiae deletion strains, locus YLR357W, strain rsc2, active compounds read low",0.963
same,normalized growth,"S. cerevisiae deletion strains, locus YLR370C, strain arc18, active compounds read low",1
same,normalized growth,"S. cerevisiae deletion strains, locus YLR371W, strain rom2, active compounds read low",0.96
same,normalized growth,"S. cerevisiae deletion strains, locus YLR384C, strain iki3, active compounds read low",1.03
same,normalized growth,"S. cerevisiae deletion strains, locus YLR418C, strain cdc73, active compounds read low",0.983
same,normalized growth,"S. cerevisiae deletion strains, locus YML016C, strain PPZ1, active compounds read low",0.978
same,normalized growth,"S. cerevisiae deletion strains, locus YML032C, strain rad52, active compounds read low",0.884 (active)
same,normalized growth,"S. cerevisiae deletion strains, locus YML120C, strain ndi1, active compounds read low",1.01
same,normalized growth,"S. cerevisiae deletion strains, locus YML124C, strain tub3, active compounds read low",0.98
same,normalized growth,"S. cerevisiae deletion strains, locus YMR058W, strain fet3, active compounds read low",0.952
same,normalized growth,"S. cerevisiae deletion strains, locus YMR078C, strain ctf18, active compounds read low",0.965
same,normalized growth,"S. cerevisiae deletion strains, locus YMR125W, strain sto1, active compounds read low",0.988
same,normalized growth,"S. cerevisiae deletion strains, locus YMR129W, active compounds read low",1.02
same,normalized growth,"S. cerevisiae deletion strains, locus YMR205C, strain PFK2, active compounds read low",0.981
same,normalized growth,"S. cerevisiae deletion strains, locus YMR223W, strain ubp8, active compounds read low",0.905
same,normalized growth,"S. cerevisiae deletion strains, locus YMR231W, strain pep5, active compounds read low",1.01
same,normalized growth,"S. cerevisiae deletion strains, locus YMR263W, strain SAP30, active compounds read low",0.985
same,normalized growth,"S. cerevisiae deletion strains, locus YMR307W, strain GAS1, active compounds read low",0.779
same,normalized growth,"S. cerevisiae deletion strains, locus YNL067W, strain RPL9B, active compounds read low",0.963
same,normalized growth,"S. cerevisiae deletion strains, locus YNL071W, strain lat1, active compounds read low",0.964
same,normalized growth,"S. cerevisiae deletion strains, locus YNL128W, strain TEP1, active compounds read low",0.997
same,normalized growth,"S. cerevisiae deletion strains, locus YNL153C, strain GIM3, active compounds read low",0.992
same,normalized growth,"S. cerevisiae deletion strains, locus YNL183C, strain NPR1, active compounds read low",0.877
same,normalized growth,"S. cerevisiae deletion strains, locus YNL209W, strain ssb2, active compounds read low",1.02
same,normalized growth,"S. cerevisiae deletion strains, locus YNL233W, strain BNI4, active compounds read low",0.947
same,normalized growth,"S. cerevisiae deletion strains, locus YNL248C, strain rpa49, active compounds read low",0.96
same,normalized growth,"S. cerevisiae deletion strains, locus YNL250W, strain rad50, active compounds read low",0.976
same,normalized growth,"S. cerevisiae deletion strains, locus YNL271C, strain bni1, active compounds read low",0.975
same,normalized growth,"S. cerevisiae deletion strains, locus YNL298W, strain CLA4, active compounds read low",0.891 (active)
same,normalized growth,"S. cerevisiae deletion strains, locus YNL307C, strain MCK1, active compounds read low",0.778 (active)
same,normalized growth,"S. cerevisiae deletion strains, locus YNL322C, strain KRE1 (second series), active compounds read low",1.03
same,normalized growth,"S. cerevisiae deletion strains, locus YNL322C, strain KRE1, active compounds read low",0.997
same,normalized growth,"S. cerevisiae deletion strains, locus YNR049C, strain mso1, active compounds read low",1.01
same,normalized growth,"S. cerevisiae deletion strains, locus YNR052C, strain pop2, active compounds read low",0.938
same,normalized growth,"S. cerevisiae deletion strains, locus YOL006C, strain TOP1, active compounds read low",1.11
same,normalized growth,"S. cerevisiae deletion strains, locus YOL012C, strain htz1",1.41
same,normalized growth,"S. cerevisiae deletion strains, locus YOL147C, strain pex11, active compounds read low",0.971
same,normalized growth,"S. cerevisiae deletion strains, locus YOR001W, strain rrp6, active compounds read low",0.985
same,normalized growth,"S. cerevisiae deletion strains, locus YOR061W, strain CKA2, active compounds read low",0.952
same,normalized growth,"S. cerevisiae deletion strains, locus YOR069W, strain VPS5, active compounds read low",0.981
same,normalized growth,"S. cerevisiae deletion strains, locus YOR070C, strain gyp1, active compounds read low",1.01
same,normalized growth,"S. cerevisiae deletion strains, locus YOR080W, strain dia2, active compounds read low",1.02
same,normalized growth,"S. cerevisiae deletion strains, locus YOR083W, strain WHI5, active compounds read low",0.978
same,normalized growth,"S. cerevisiae deletion strains, locus YOR106W, strain vam3, active compounds read low",0.998
same,normalized growth,"S. cerevisiae deletion strains, locus YOR136W, strain idh2, active compounds read low",0.95
same,normalized growth,"S. cerevisiae deletion strains, locus YOR144C, strain elg1, active compounds read low",0.97
same,normalized growth,"S. cerevisiae deletion strains, locus YOR184W, strain ser1, active compounds read low",0.69 (active)
same,normalized growth,"S. cerevisiae deletion strains, locus YOR231W, strain MKK1, active compounds read low",0.872
same,normalized growth,"S. cerevisiae deletion strains, locus YOR265W, strain rbl2, active compounds read low",1.01
same,normalized growth,"S. cerevisiae deletion strains, locus YOR270C, strain vph1, active compounds read low",1.21
same,normalized growth,"S. cerevisiae deletion strains, locus YOR290C, strain snf2, active compounds read low",0.927
same,normalized growth,"S. cerevisiae deletion strains, locus YOR316C, strain cot1, active compounds read low",0.966
same,normalized growth,"S. cerevisiae deletion strains, locus YPL051W, strain arl3, active compounds read low",0.967
same,normalized growth,"S. cerevisiae deletion strains, locus YPL055C, strain LGE1, active compounds read low",0.954
same,normalized growth,"S. cerevisiae deletion strains, locus YPL078C, strain atp4, active compounds read low",0.931
same,normalized growth,"S. cerevisiae deletion strains, locus YPL106C, strain sse1, active compounds read low",0.99
same,normalized growth,"S. cerevisiae deletion strains, locus YPL240C, strain hsp82, active compounds read low",1.01
same,normalized growth,"S. cerevisiae deletion strains, locus YPL241C, strain CIN2, active compounds read low",0.978
same,normalized growth,"S. cerevisiae deletion strains, locus YPL256C, strain CLN2, active compounds read low",0.927
same,normalized growth,"S. cerevisiae deletion strains, locus YPR119W, strain clb2, active compounds read low",0.967
same,normalized growth,"S. cerevisiae deletion strains, locus YPR141C, strain kar3, active compounds read low",0.989
same,normalized growth,"S. cerevisiae deletion strains, locus YPR163C, strain tif3, active compounds read low",0.962
same,normalized growth,"S. cerevisiae deletion strains, locus YPR167C, strain met16, active compounds read low",0.978
same,normalized growth,"S. cerevisiae deletion strains, strain wtn01, active compounds read low",0.948
same,normalized growth,"S. cerevisiae strains, strain wild type, active compounds read low",0.964
